Rev-erbA mod – modulators of Rev-erb alpha DNA binding, primary screen, biochemical, FITC-DNA, fluorescence polarization, uHTS. activity, % at 10 µM. Nuclear receptor subfamily 1 group D member 1 (Homo sapiens), P20393. AID 1259318, 2017. 370,000 compounds, 0.79% hits. Rev-erbα–FITC-DNA binding, 90 min;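 active means activity above about 14%, limit read from the data; passing the limit was not always enough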;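 further: 0% = DMSO wells with 35 nM protein and 100% = DMSO wells with 750 nM protein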
Target sequence (P20393 whole entry, looked up): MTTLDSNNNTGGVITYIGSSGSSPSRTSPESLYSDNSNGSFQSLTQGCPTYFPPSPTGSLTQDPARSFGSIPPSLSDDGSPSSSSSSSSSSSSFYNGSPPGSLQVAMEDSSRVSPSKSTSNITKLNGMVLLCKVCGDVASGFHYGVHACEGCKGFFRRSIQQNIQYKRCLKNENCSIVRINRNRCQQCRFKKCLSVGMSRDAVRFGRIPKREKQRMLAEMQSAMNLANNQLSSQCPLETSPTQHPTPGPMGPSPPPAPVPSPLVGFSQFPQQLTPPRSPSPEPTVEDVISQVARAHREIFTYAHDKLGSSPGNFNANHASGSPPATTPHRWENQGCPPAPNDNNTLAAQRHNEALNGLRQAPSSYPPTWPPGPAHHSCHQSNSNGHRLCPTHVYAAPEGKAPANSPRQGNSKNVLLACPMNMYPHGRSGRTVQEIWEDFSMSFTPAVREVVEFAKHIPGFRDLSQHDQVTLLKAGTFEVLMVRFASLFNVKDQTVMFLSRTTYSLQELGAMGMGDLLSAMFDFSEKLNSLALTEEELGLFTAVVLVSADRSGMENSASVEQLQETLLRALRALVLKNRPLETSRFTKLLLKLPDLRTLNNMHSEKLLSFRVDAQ
VLA-4 inh – inhibition in human VLA-4 binding assay, primary screen, VLA-4 allosteric modulator project, MLPCN library, flow cytometry, VLA-4 expressing cells; ligand binding flow cytometry; inhibition, % (about 7 µM as worked out from the volumes in the protocol); 330,000 compounds, 0.2% hits; in the data active means inhibition above about 50%
ABCB6 inh MLPCN – ABCB6 transporter inhibitors, primary screen, K562-ABCB6 cells, flow cytometry, MLPCN library; ATP-binding cassette sub-family B member 6 (Homo sapiens), Q9NP58; K562-ABCB6 porphyrin accumulation, 1 h; stronger effect = lower value; fluorescence ratio to DMSO, % at 10 µM; 360,000 compounds, 0.19% hits; AID 602162, 2011;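 active means fluorescence ratio to DMSO below 75%, the collection mean minus 3 SD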;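 further: signal is porphyrin accumulated inside mitochondria; 100% equals median channel fluorescence of DMSO control wells; lower ratio means ABCB6 inhibition with less porphyrin fluorescence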
PG9 Ab binder – binders of HIV-1 gp120 antibody PG9, primary screen, biochemical, TR-FRET. inhibition, % at 6.7 µM. HIV-1 gp120 / PG9 antibody interaction. 360,000 compounds, 0.43% hits. TR-FRET gp120-PG9 antibody binding; in the data active means inhibition above about 8.5%
Exocytosis inh – LAMP-1 surface exposure blockers, TALL-104 cells – cell-based, flow cytometry, MLPCN library, primary screen; TALL-104 LAMP-1 surface exposure; cells stimulated with thapsigargin and PMA; inhibition, % at 10 µM; AID 651702, 2012; 360,000 compounds, 0.66% hits;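 active means inhibition above about 55%, limit read from the data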
PG9 bind confirm – binders of anti-gp120 antibody PG9, confirmation, biochemical, TR-FRET; TR-FRET PG9 antibody binding; AID 651571, 2012; inhibition, % at 6.7 µM; 1,500 compounds, 90% hits; shares compounds with PG9 Ab binder; in the data active means inhibition above about 9%
PGV04 counter – binders of control antibody PGV04, counter-screen for PG9 antibody binder project, biochemical, TR-FRET, distinct HIV envelope site; shares compounds with PG9 Ab binder; TR-FRET PGV04 antibody-gp120 binding; inhibition, % at 6.7 µM; 1,500 compounds, 95% hits; AID 651604, 2012; in the data active means inhibition above about 9.5%
PG9 binder DR – small-molecule binders of antibody PG9, dose response, biochemical, TR-FRET, HIV-1 gp120 antibody. shares compounds with PG9 Ab binder. TR-FRET PG9 antibody-gp120 binding inhibition. IC50, µM. 95 tested, under 10 active; in the data active means IC50 below about 10 µM
PGV04 DR counter – binders of control antibody PGV04, dose response, counter-screen for PG9 antibody binder project, biochemical, TR-FRET, distinct HIV envelope site | AID 651937, 2012 | 95 compounds, 20% hits | TR-FRET binding to control antibody PGV04 | IC50, µM | shares compounds with PG9 Ab binder
PG126 binding DR – binders of control antibody PG126, dose response, counter-screen for PG9 antibody binder project, biochemical, TR-FRET, distinct HIV envelope site; shares compounds with PG9 Ab binder; TR-FRET binding to antibody PG126, counterscreen; IC50, µM; 95 compounds, 20% hits; AID 651939, 2012
Active calls of the source: *; i = inactive; nt = no result shown. Compounds with a hit are over-represented: about 2% of the library has one in this group of screens. Unless noted, no stated cut-off is given here; in the data, active means IC50 below about 9 µM; inactive means the rest.

SMILES	Rev-erbA mod	VLA-4 inh	ABCB6 inh MLPCN	PG9 Ab binder	Exocytosis inh	PG9 bind confirm	PGV04 counter	others
COC1=C[C@H](C(=O)NCc2ccc(Cl)cc2)C(C)C(c2ccccc2)CC1=O (stereo partly drawn)	-2	nt	nt	nt	nt	nt	nt
Cc1sc2ncnc(N3CCC(C(=O)Nc4ccc(Br)cc4Br)CC3)c2c1C	20	3	98	23*	12	44*	70*
Nc1cc2sc(-c3ccc(C(=O)O)cc3)nc2cc1Cl	-9	8	101	8.6*	-3	12*	20*
O=c1cc(-c2ccccc2)oc2ccc3ccccc3c12	13	nt	98	15*	2	16*	24*
O=C(O)c1cc(-c2ccc(Br)s2)nc2ccccc12	-6	23	99	17*	-8	25*	68*
CC(C)(C)NC(=O)C(OC(=O)c1cccs1)c1ccccc1 (stereo not drawn)	nt	2	81	1	0	nt	nt
O=C(NC1CCCCN(Cc2ccc(Cl)cc2)C1=O)c1cccc2nsnc12 (stereo not drawn)	-2	nt	nt	nt	nt	nt	nt
O=C(CCc1nc2sc3c(c2c(=O)[nH]1)CCCC3)NCCOc1ccccc1	-4	-1	96	24*	2	24*	47*
COc1ccc(Cn2c(=O)[nH]c3cc(C(=O)NCc4ccc5c(c4)OCO5)ccc3c2=O)cc1	nt	1	98	9.1*	4	14*	18*
COc1ccc(/C(O)=C2/C(=O)C(=O)N(CCCN3CCOCC3)C2c2ccc(Cl)cc2)cc1 (stereo not drawn)	1	nt	99	12*	-4	26*	43*
Cc1ccc(NC(=O)COC(=O)c2cc(Cl)ccc2Cl)c(Br)c1	4	8	99	22*	6	31*	40*
O=C(NC(=S)Nc1cccc(NC(=S)NC(=O)c2ccccc2)c1)c1ccccc1	-6	nt	108	12*	1	8	14*
CC(=O)c1cccc(NC(=O)CCc2nnc3ccc(NCc4ccc5c(c4)OCO5)nn23)c1	13	0	97	19*	-4	23*	27*
COc1ccc(OC)c(NC(=O)c2c(NC(=O)CCC(=O)O)sc3c2CCCCC3)c1	0	-2	96	-1	4	nt	nt
CCCCC[C@H](C)N1C[C@H](COCc2ccccc2)Oc2cc(N3CC[C@@H](O)C3)ccc2S1(=O)=O	6	nt	99	-1	8	nt	nt
CC(=O)Nc1ccc(-c2nn[nH]n2)cc1	-4	9	97	-2	24	nt	nt
C[C@H]1[C@H](NC(=O)c2ccc(C(C)(C)C)cc2)CC[C@@]23CCCN2C(=O)CCC[C@@H]13	2	nt	nt	nt	nt	nt	nt
Cc1ccc(C(=O)CSc2nc(C)cc(SCc3nnc(-c4ccccc4)o3)n2)cc1	2	14	91	9.4*	8	15*	22*

Compound activity: PubChem, several laboratories
